Screening results deposited in PubChem BioAssay by National Center for Advancing Translational Sciences (NCATS).
DT40 TDP1 no CPT – qHTS for Inhibitors of human tyrosyl-DNA phosphodiesterase 1 (TDP1): qHTS in cells in absence of CPT | DT40 Tdp1-/- hTDP1 cells, no CPT, ATP luminescence, 48 h | Potency, µM (highest dose often 46.2 µM), without a hit: at the highest dose activity change, negative = growth inhibition, hits mostly inhibitors | actives 15% (n = 420,000); note: potency is the fitted concentration of half-maximal effect; % is set by controls: 0 for no effect and ±100 for the full control effect; nearly all actives have a fitted effect of over 55% in size
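Camptothecin absent (DMSO only). Human TDP1-complemented DT40 knockout cells, 400 cells/well, 37 °C for minimum 48 hr; ATP measured via CellTiter-Glo, 30 min dark incubation, luminescence.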
HepG2 tox-1 – qHTS for Inhibitors of TGF-b: Cytotox Counterscreen; actives 0.76% (n = 410,000); AID 588856, 2011; HepG2 CAGA-GFP viability, ATP luminescence, 18 h; Potency, µM (highest dose often 46.1 µM), for the others: top-dose activity change, negative = cytotoxicity, hits mostly cytotoxic; note: potency is the fitted concentration of half-maximal effect
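CellTiter-Glo luminescence gave cytotoxicity after 18 hours at 37 degrees C. The cells were HepG2 CAGA-GFP in 1% FBS DMEM, stimulated with 500 pg/mL TGF-beta after compound addition. %Activity was normalised to no-cell wells (complete cell-killing) and DMSO (no toxicity), and curves were fitted and classified.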
IL1B secr inh – qHTS for Inhibitors of Inflammasome Signaling: IL-1-beta AlphaLISA Primary Screen; THP-1 LPS/ATP IL-1B secretion, AlphaLISA, 16 h; active compounds read low; AID 743279, 2014; activity change, % at 57.5 µM; actives 4.7% (n = 360,000); in the data active = activity change below about -50%; inconclusive = mostly about -30% to -49%; note: % is set by controls: 0 for no effect and ±100 for the full control effect
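Secreted IL-1B measured by AlphaLISA bead assay after 16 h compound exposure of THP-1 cells; compounds (final up to 57.5 uM) added 1 h before LPS (250 ng/mL) and ATP (1.25 mM) stimulation; lower signal means less secretion.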
TDP1 inh – qHTS Assay for Inhibitors of Tyrosyl-DNA Phosphodiesterase (TDP1); Potency, µM (highest dose often 130 µM), inactives show at the top dose activity change, negative = inhibition, most hits filed as inhibitors; Tyrosyl-DNA phosphodiesterase 1 (Homo sapiens), Q9NUW8; recombinant TDP1, AlphaScreen DNA substrate cleavage; actives 0.28% (n = 350,000); note: potency is the fitted concentration of half-maximal effect; % is set by controls: 0 for no effect and ±100 for the full control effect; nearly all actives have a fitted effect of over 40% in size
Target sequence (Q9NUW8 whole entry, looked up): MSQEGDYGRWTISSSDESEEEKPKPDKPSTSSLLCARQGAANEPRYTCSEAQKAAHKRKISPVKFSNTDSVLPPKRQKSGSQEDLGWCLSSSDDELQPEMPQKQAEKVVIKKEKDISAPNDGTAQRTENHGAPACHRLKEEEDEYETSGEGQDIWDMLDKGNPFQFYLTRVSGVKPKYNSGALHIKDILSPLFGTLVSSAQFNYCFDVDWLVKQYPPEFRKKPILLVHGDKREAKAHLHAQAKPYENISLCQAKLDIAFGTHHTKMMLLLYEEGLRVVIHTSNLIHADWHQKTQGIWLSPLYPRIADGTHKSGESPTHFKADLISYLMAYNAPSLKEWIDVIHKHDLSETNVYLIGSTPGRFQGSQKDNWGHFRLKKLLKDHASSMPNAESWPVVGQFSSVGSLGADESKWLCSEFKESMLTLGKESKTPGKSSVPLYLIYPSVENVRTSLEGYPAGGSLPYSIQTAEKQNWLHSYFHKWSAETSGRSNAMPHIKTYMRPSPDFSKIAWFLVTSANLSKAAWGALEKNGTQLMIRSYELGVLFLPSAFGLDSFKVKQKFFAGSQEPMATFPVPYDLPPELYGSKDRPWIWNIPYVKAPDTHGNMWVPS
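Recombinant E. coli-expressed Tdp1 (1 nM) preincubated with compound 15 min at RT, then 5'-biotin/3'-phosphotyrosine-FITC DNA substrate (15 nM) added for 5 min. AlphaScreen beads (10 ug/ml) added, 10 min RT; tyrosine-FITC cleavage read as signal loss.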
TDP1 cell CPT – qHTS for Inhibitors of human tyrosyl-DNA phosphodiesterase 1 (TDP1): qHTS in cells in presence of CPT | Potency, µM (series often up to 46.2 µM), for the others: at the highest dose activity change, negative = growth inhibition, most hits filed as inhibitors | chicken DT40 Tdp1-/-;hTDP1 cells + 20 nM CPT, ATP luminescence, 48 h | actives 12% (n = 420,000); note: potency is the fitted concentration of half-maximal effect; % is set by controls: 0 for no effect and ±100 for the full control effect; nearly all actives have a fitted effect of over 55% in size
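Cell growth measured by CellTiter-Glo luminescence after a minimum 48 h, 37 C compound exposure with 20 nM CPT in Tdp1-knockout DT40 cells stably expressing hTDP1, seeded 400/well; qHTS titration format.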
TGFb inhibitor – qHTS for Inhibitors of TGF-b; HepG2 CAGA-GFP TGF-b/SMAD3 reporter, GFP fluorescence, 18 h; TGF-beta stimulated, 500 pg/mL final; Potency, µM (titrated, usually from 46.1 µM), for the others: at the highest dose activity, negative = inhibition, actives largely listed as inhibitors; actives 1.2% (n = 410,000); note: potency is the fitted concentration of half-maximal effect; % is set by controls: 0 for no effect and ±100 for the full control effect; nearly all actives have a fitted effect of over 65% in size
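Using HEPG2 CAGA-GFP reporter cells at 1000 cells/well, we pinned test compounds, stimulated with recombinant TGF-beta (500 pg/mL final) and measured total well GFP after 18 h.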
TGFb confirm – qHTS for Inhibitors of TGF-b: Confirmation of Cherry Picks. Potency, µM (doses to about 46.1 µM), for inactives: at the top dose activity, negative = inhibition, actives largely listed as inhibitors. HepG2 CAGA-GFP TGF-b reporter, GFP fluorescence, 18 h; cells stimulated with TGF-beta, 500 pg/mL. AID 720534, 2013. shares compounds with TGFb inhibitor. actives 63% (n = 1,600); note: potency is the fitted concentration of half-maximal effect; % is set by controls: 0 for no effect and ±100 for the full control effect; nearly all actives have a fitted effect of over 65% in size
HepG2 tox-2 – qHTS for Inhibitors of TGF-b: Cytotox Counterscreen for Cherry Picks; HepG2 CAGA-GFP viability, ATP luminescence, 18 h; cells stimulated with TGF-beta, 500 pg/mL; shares compounds with TGFb inhibitor; AID 720535, 2013; Potency, µM (titrated, usually from 46.1 µM), without a hit: at the highest dose activity, negative = cytotoxicity, hits mostly inhibitors; actives 27% (n = 1,600); note: potency is the fitted concentration of half-maximal effect; % is set by controls: 0 for no effect and ±100 for the full control effect; nearly all actives have a fitted effect of over 70% in size
TGFb CCL64 inh – qHTS for Inhibitors of TGF-b: CCL64 Cells Orthogonal Assay for Cherry Picks; shares compounds with TGFb inhibitor; actives 41% (n = 1,600); CCL64 CAGA-GFP reporter, TGF-b stimulated, GFP fluorescence, 18 h; Potency, µM (doses to about 46.1 µM), without a hit: top-dose activity, negative = inhibition, hits mostly inhibitors; note: potency is the fitted concentration of half-maximal effect; nearly all actives have a fitted effect of over 65% in size
COP TGFb inh – qHTS for Inhibitors of TGF-b: Hit Validation in HepG2 Cells using COP promoter; shares compounds with TGFb inhibitor; HepG2 COP-GFP TGF-b reporter, GFP fluorescence, 18 h; cells stimulated by added recombinant TGF-beta; Potency, µM (series often up to 46.1 µM), for the others: top-dose activity, negative = inhibition, actives largely listed as inhibitors; actives 3% (n = 1,600); AID 720537, 2013; note: potency is the fitted concentration of half-maximal effect; nearly all actives have a fitted effect of over 70% in size
Starred values were filed as active, the others as inactive; ? = inconclusive; . = no result shown; [ ] = another dose, or the depositor's remark. Compounds with a hit are over-represented: about 19% of the library has one in this group of screens. Unless noted, calls come from the whole dose curve; as a rule, active = well fitted curve in the direction sought with a large enough effect; inconclusive = small, poorly fitted or top-dose-only effect, or another doubt; inactive = no such curve, though single readings can be large; an effect the other way counts as inactive or inconclusive.

SMILES | DT40 TDP1 no CPT | HepG2 tox-1 | IL1B secr inh | TDP1 inh | TDP1 cell CPT | TGFb inhibitor | TGFb confirm | HepG2 tox-2 | TGFb CCL64 inh | COP TGFb inh
O=C(Nc1c(Cl)ccc2nsnc12)c1ccc([N+](=O)[O-])o1 | ? | 13µM* | -98* | 1% | ? | 10µM* | 8.2µM* | ? | ? | ?
Cc1cccc(CN2C(=O)NC(c3ccccc3)(c3ccccc3)C2=O)c1 | ? | -26% | -23 | -19% | ? | 22µM* | ? | ? | ? | 60%
CC(C)C[C@H]1CNC(=S)N1C[C@H]1CCCN1C[C@H](Cc1ccc(O)cc1)N1C[C@H](Cc2ccc(O)cc2)N(CCc2ccccc2)C1=S | ? | -40% | ? | . | ? | 10µM* | ? | 15µM* | 4.6µM* | 78%
COC(=O)c1cc(NC(=O)c2ccccc2F)cc(C(=O)OC)c1 | -12% | -9% | 11 | 6% | 5% | -4% | . | . | . | .
Cc1nc(N2N=C3/C(=C/c4ccc(F)cc4)CCCC3C2c2ccc(F)cc2)sc1C(=O)N(C)C (centres undefined) | 29µM* | -15% | -2 | 8% | ? | 13µM* | 23µM* | ? | ? | 30%
COc1ccc(S(=O)(=O)N2CCCCCC2)cc1C(=O)N(C)Cc1ccc(Cl)cc1Cl | ? | 0% | -56* | . | ? | 16µM* | 18µM* | -19% | ? | 31%
c1ccc(-c2cnc(C3CCCCC3)o2)cc1 | -16% | -5% | -7 | . | -26% | -7% | . | . | . | .
COc1ccc(S(=O)(=O)Nc2ccccc2C(=O)Nc2nc(-c3ccc(F)cc3)cs2)cc1OC | 16µM* | -38% | ? | 8% | ? | 7.1µM* | 10µM* | ? | 8.2µM* | 48%
COc1ccc(C(NC(=O)CN2C(=O)NC3(CCc4ccccc43)C2=O)c2ccccc2)cc1 (centres undefined) | ? | -9% | ? | 2% | ? | ? | ? | -13% | -23% | -10%
CCOC(=O)CCc1ccc(NC(=O)/C=C/c2ccc([N+](=O)[O-])o2)cc1 | 3.3µM* | 10µM* | -80* | . | 1.8µM* | 4.5µM* | 9.2µM* | 13µM* | ? | -31%
COc1ccc(S(=O)(=O)Nc2ccc(F)c(F)c2)cc1Cl | -25% | -39% | 11 | 4% | ? | 10µM* | -19% | -6% | -11% | 7%
N#Cc1ccc(CN2CC[C@@]3(CCCN(C(=O)c4cccc(F)c4)C3)C2)cc1 | ? | . | . | . | -1% | . | . | . | . | .
CC1=C(CO)C(=O)OC([C@@H](C)C2CC[C@H]3C4C[C@H]5O[C@]56[C@@H](O)C=CC(=O)[C@]6(C)C4CC[C@]23C)C1 (some centres undefined) | 1.3µM* | -106% | -107* | . | 1.5µM* | 2.8µM* | 0.58µM* | 2.3µM* | 1.2µM* | ?
CCCCN(CC)Cc1ccc(CNC(=O)Nc2ccc(OC)cc2OC)o1 | ? | -37% | -2 | 3% | -28% | 4% | . | . | . | .
COC(=O)c1c(SCC(=O)Nc2cc(OC)cc(OC)c2)[nH]c2ccc(C)cc2c1=O | ? | -41% | . | 3% | ? | -14% | . | . | . | .
O=C(NNc1cccc(Cl)n1)c1ccc(Cl)cc1Cl | 2% | -1% | -1 | 4% | 0% | -20% | . | . | . | .
NC(=O)c1oc2ccccc2c1NC(=O)c1ccc([N+](=O)[O-])o1 | 0.58µM* | -31% | -91* | 7%[0.0935 µM] | 0.73µM* | 7.1µM* | 4.6µM* | 23µM* | ? | 51%
O=C(/C=C/c1ccc([N+](=O)[O-])cc1)/C=C/c1ccco1 | . | . | . | 5% | . | . | . | . | . | .
COC(=O)c1cc(=O)nc2sc3cc(OC)ccc3n12 | 9% | -1% | 7 | 2% | -21% | -1% | . | . | . | .
COc1cc(C=CC(=O)c2ccccc2)cc(OC)c1OC | 8.2µM* | -93% | -115* | . | 5.8µM* | 10µM* | 18µM* | ? | 16µM* | 36%
COc1cc(NC(=O)CC(C)S(=O)(=O)c2cc3c4c(c2)CCN4C(=O)CC3)cc(OC)c1 (centres undefined) | -9% | -15% | . | 8% | -18% | -12% | . | . | . | .
CC(C)c1ccc(/C=C(\c2nc3ccccc3[nH]2)S(=O)(=O)c2ccccc2)cc1 | 4.6µM* | 10µM* | -103* | 0% | 4.6µM* | 7.9µM* | 16µM* | 10µM* | 4.6µM* | -17%
CCn1c(=O)c(C(=O)Nc2nc3ccccc3[nH]2)c(O)c2ccccc21 | 2.6µM* | -60% | 25 | 8% | 2.9µM* | 2µM* | -25% | ? | ? | 34%
CCOc1ccc(CN2CCN(C(=O)c3cccc4ccccc34)CC2)cc1 | ? | -41% | -83* | . | ? | ? | 9.2µM* | ? | 3% | 2%
CCOc1ccc2nc3cc(NCc4ccc(OC)cc4)ccc3c(N)c2c1 | 21µM* | 10µM* | -9 | . | 15µM* | 7.9µM* | 3.3µM* | 7.3µM* | ? | 45%
